Source: ChEMBL document CHEMBL3988442, “University of Dundee, Small-Polar-MMV Screening Library” (2021)
Hit rate of the full screen: of about 48,000 compounds, about 13,000 (27%) showed an effect of 50% or more. The list shows a part of the results.

test system: Wolbachia pipientis; assay: Anti-Wolbachia Cell-Based Screen; type: functional; parameters: scale not given: in the data most compounds retested in dose-response had high values; settings: 5 µM

| Structure (SMILES) | Percent Effect |
| --- | --- |
| COc1ccc(O[C@H]2COCCN(Cc3c[nH]c4ccccc34)C2)cc1 | 17.89% |
| Cn1ncc2c1C(COCC1CC1)CN(Cc1nccs1)C2 (stereo not drawn) | -9.049% |
| COCc1nc(CNC(=O)C(C)n2ccnc2C(C)C)no1 (stereo not drawn) | -16.22% |
| CCc1noc(C)c1C(=O)N1CCCN(Cc2csc(C)n2)CC1 | 18.09% |
| CC(C)Cc1ncc2c(n1)CN(C(=O)Cn1c(=O)oc3ccccc31)C2 | -4.555% |
| CN(Cc1ccsc1)C(=O)c1cc2c([nH]c1=O)CCCC2=O | 2.933% |
| O=C(c1ccoc1)N1CCC(NCc2ccccc2-n2ccnc2)CC1 | 2.985% |
| CCc1nc(C)c(CN2CCCC(c3nn(C)c(=O)n3CC)C2)[nH]1 (stereo not drawn) | 1.561% |
| CSc1ccc(NC(=O)Cc2cccc(O)c2)nc1 | -26.55% |
| N#Cc1cccc(N2CCCC3(CN(C(=O)[C@H]4CCCO4)CCO3)C2)c1 (stereo partly drawn) | -7.794% |
| Cc1c[nH]c(CN(C)C(=O)CCn2cnc3ccccc32)n1 | -8.611% |
| C[C@@H]1CN(CCOc2ccc(F)cc2)CC[C@@]1(O)C1CCOCC1 | 93.05% |
| COc1ccc(Br)cc1CN(C)C(C)c1nc(C)no1 (stereo not drawn) | 6.293% |
| Cc1ccc(NC2CCN(C(=O)CCCn3ccnc3C)CC2)nn1 | 100.9% |
| CCc1nnsc1C(=O)NCC1CN(CC(C)C)CCO1 (stereo not drawn) | 19.89% |
| Cc1cccc(-c2ccc(C(=O)NCC3CCCOC3)c(=O)[nH]2)c1 (stereo not drawn) | 108.2% |
| O=C(c1cnccn1)N1CC[C@H]2[C@H]1CCN2S(=O)(=O)C1CC1 | -1.574% |
| CCn1c(C2CCN(C(=O)c3cc(CC(C)C)on3)CC2)nn(C)c1=O | 100.4% |
| Nc1nc2c(c(N3CCCC(CN4CCCC4=O)C3)n1)CCNCC2 (stereo not drawn) | -1.007% |
| CCNC(=O)c1nnc2ccc(N3CCOCC3)cc2n1 | 17.66% |
| Cn1cnc2c1C(COCC1CC1)CN(C(=O)c1ccsc1)C2 (stereo not drawn) | -2.938% |
| Cn1cc(N2CC3(CCN(Cc4nccn4C)C3)CC2=O)cn1.O=C(O)C(F)(F)F (stereo not drawn) | -13.1% |
| CCCn1nc2c(cc1=O)CN(Cc1cc(C)on1)CC2 | -1.057% |

| Structure (SMILES) | Percent Effect |
| --- | --- |
| CN(C(=O)CCc1ccncc1)C1CCCN(CCc2ccccc2)C1 (stereo not drawn) | -4.229% |
| CC(C)(C)OC(=O)N1CCCN1C(=O)c1cccc(F)c1F | -1.297% |
| CCOc1ccccc1N1CCN(c2nnc(C)o2)CC1 | 100.3% |
| Cc1cccc(NC(=O)c2[nH]nc(C(C)C)c2Br)n1 | 122.8% |
| Cc1cc(CN2CCN(C(=O)Nc3cccnc3)CC2)on1 | -15.13% |
| CCC(CC)CS(=O)(=O)NC(=O)C1CCCC1 | -11.88% |
| CN(C)CC1CCN(Cc2nccn2CC(F)(F)F)CC1 | 2.033% |
| O=C(CCS(=O)(=O)C1CCCC1)N1CCCC(n2ccnc2)C1 (stereo not drawn) | 7.067% |
| CC(=O)N1CCC(C(=O)NCCN2CCCC(C)C2)CC1 (stereo not drawn) | 4.421% |
| CC(NC(=O)CCC(=O)c1cccs1)c1nnc2n1CCC2 (stereo not drawn) | 109.2% |
| CCc1nc(CN2CCCN(C(=O)c3ccco3)CC2)cs1 | 109.2% |
| CCCn1nnc2c(sc3nc(N4CCOCC4)c4c(c32)CCC4)c1=O | 106.2% |
| COc1ncccc1NC(=O)N1CCC(c2ccc(O)cc2)CC1 | -2.726% |
| CC(CS(C)(=O)=O)N(C(=O)CCc1ccsc1)C1CC1 (stereo not drawn) | -7.747% |
| O=C1CCC(=O)N1c1nn(Cc2ccc(F)cc2)cc1Cl | 96.9% |
| CC1(C)CN=C(N2CCN(CC3CCCO3)CC2)S1 (stereo not drawn) | 67.12% |
| CCNC(=O)[C@@H]1C[C@@H](NC(=O)c2ccc(C)cc2O)CN1CCCSC | 82.24% |
| CNC(=O)c1cnc2n1CCN(Cc1cccnc1OC)C2 | -12.45% |
| CNC(=O)[C@@H]1CN(C(=O)COC)C[C@H]1c1ccnc(N2CCCC2)n1 | 103.6% |
| CN(C)S(=O)(=O)N1CCCCC1CCc1ccc(O)cc1 (stereo not drawn) | 3.428% |
| Cc1cc(NC(=O)NC(C)CO)ccc1OCC(F)(F)F (stereo not drawn) | -7.879% |
| CN(C)CCN1C(=O)CC[C@@H]2[C@H]1CCN2C(=O)c1ccc(C#N)cc1.O=C(O)C(F)(F)F | -26.6% |
| CNCc1cn(C2CCN(C(=O)NCc3ccco3)CC2)nn1 | 17.43% |

| Structure (SMILES) | Percent Effect |
| --- | --- |
| COc1cc(CNC2CCCN(c3ncccn3)C2)cc2c1OCO2 (stereo not drawn) | -8.887% |
| O=C(CNc1cccc(S(=O)(=O)C(F)F)c1)Nc1ccccc1 | 9.714% |
| Cn1nc(C(C)(C)C)cc1NC(=O)CSc1nnc[nH]1 | -11.13% |
| CS(=O)(=O)NCC1CCCCN1C(=O)c1ccsc1 (stereo not drawn) | -1.868% |
| CCN1C(=O)[C@H]2CN(CC(C)C)C[C@H]2C12CCN(S(C)(=O)=O)CC2.O=C(O)C(F)(F)F | 7.177% |
| O=C(CCc1ccccc1)C1CCCN(C(=O)c2ncc(F)cc2F)C1 (stereo not drawn) | -13.78% |
| Cn1cc(C(=O)NCc2cn3c(n2)CN(CC2CCOCC2)CC3)cn1.O=C(O)C(F)(F)F | -7.416% |
| O=C(CCc1ccccn1)N1CCN(C(=O)CC2CCCCC2)CC1 | -0.7864% |
| CC(C)c1cc2c(s1)NC(c1ccccc1)NC2=O (stereo not drawn) | 97.8% |
| COC(=O)C(c1cc(F)ccc1F)N(C)C(=O)c1cnc(C)cn1 (stereo not drawn) | 103% |
| Cc1nccn1CCN(C)c1nc(-c2ccc(Cl)cc2)nc2c1CNC2 | -50.51% |
| Cc1ccccc1C1(CNC(=O)c2ccc(S(C)(=O)=O)cc2)CC1 | 72.54% |
| CC(=O)c1ccc(NC(=O)NCc2cccc(N(C)C)n2)cc1C | -13.49% |
| Fc1cnc(N2CC[C@@H]3O[C@H](COCc4ccccn4)CC[C@@H]32)nc1.O=C(O)C(F)(F)F.O=C(O)C(F)(F)F | -8.752% |
| Cc1nn(C)cc1-c1ccnc(N(C)Cc2ccoc2)n1 | -63.97% |
| CNC(=O)c1ccc(C2CN(C(=O)c3cnn(C)c3)CCO2)nc1 (stereo not drawn) | 109.7% |
| CC(C)c1nnc2n1CCN(C(=O)c1ccc3c(c1)NC(=O)CO3)C2 | 2.374% |
| CSc1ccc(OC(C)C(=O)Nc2cc[nH]n2)cc1 (stereo not drawn) | 1.482% |
| CC(CNS(C)(=O)=O)c1ccc(F)c(F)c1 (stereo not drawn) | 0.4429% |
| Cc1nc(-c2cnn(C)c2)sc1C(=O)NCc1ccc(C)n1C | -0.2397% |
| O=C(O)c1cc(-c2cccs2)nc2c(Br)cnn12 | 100.3% |
| O=C(c1ccc[nH]1)N1C[C@H]2CC[C@@H]1CN(C1Cc3ccccc3C1)C2 | -8.418% |
